PubChem BioAssay AID624298 (National Center for Advancing Translational Sciences (NCATS), 2012)
Results filed as inconclusive are left out. Entries that show only a call come without a potency. The source made the active and inactive calls. Calls come from the whole dose curve; as a rule, active = well fitted activation curve with a large enough effect; inconclusive = small, poorly fitted or top-dose-only effect; inactive = no such curve, though single readings can be large or run the other way.

test: Activators of T cell receptors: Hit Validation; conditions: primary human leukocytes, cytokine release by HTRF, 48 h, TCR-stimulated with anti-CD3 beads; series mostly up to 46.1 µM
Text: Normally activation of naive T cells requires two signals. 1. A signal through the T cell receptor (TCR) which provides antigen specificity to the response. 2. Signals through co-stimulatory molecules, which are necessary for proliferation, survival and cytokine production. In the absence of co-stimulatory signals T cells are not effectively activated, and may even be rendered anergic or unresponsive to subsequent signaling. This lack of costimulation has been shown in multiple model systems to be a major factor in the limited strength and effectiveness of anti-tumor T cell responses. The goal of this project is to identify small molecule compounds that will stimulate T cell activation in the presence of TCR signaling but in the absence of co-stimulatory signals, thereby allowing activation of naive T cells in the absence of co-stimulation. Identification of such compounds would have clear experimental and clinical applications in instances where desirable antigen-specific immune responses are not generated due to a lack of co-stimulation, for example in the generation of anti-tumor responses.
In collaboration between the National Cancer Institute and NIH Chemical Genomics Center, a high-throughput amenable screen was developed to discover small molecules that co-stimulate and activate human T cell receptors. The screen will be carried out using a novel homogeneous time resolved fluorescence energy transfer (HTRF) assay to measure production of the cytokine IL-2 by activated T cells and will be tested against the NIH Molecular Libraries Small Molecule Repository (MLSMR). This is the same assay tested against the hits identified in the primary screen.
NIH Chemical Genomics Center [NCGC]
NIH Molecular Libraries Probe Centers Network [MLPCN]
Assay Submitter (PI): Richard Hodes, National Cancer Institute, NIH
Primary human leukocytes are incubated with a-CD3 beads and compounds for 48 hr. The amount of secreted IL-2 is then assayed with a HTRF IL-2 kit. The presence of IL-2 cytokine captures the detection reagents and brings the a-IL-2-K and a-IL-2-d2 into close proximity. Upon excitation with 320nm light, the europium cryptate is capable of transferring energy to acceptor molecules within close proximity, resulting in acceptor molecule emission at 665nm.
Potency is the fitted concentration of half-maximal effect.

Q: For `COc1ccc(OC)c(NC(=O)COC(=O)c2ccc(OC)c(S(=O)(=O)N3CCOCC3)c2)c1`, which Potency is on record?
A: inactive

Q: Which Potency does the source give for `Cn1c(=O)c2c(ncn2CC(O)CO)n(C)c1=O` (stereo not given) here?
A: inactive

Q: Which Potency does the source give for `Cc1ccc(C(=O)OCC(=O)NCc2ccco2)cc1C` here?
A: inactive

Q: Which Potency does the source give for `COc1ccc(CNC(=O)C[C@H]2C[C@H](C(=O)N3CCCCC3)[C@@]3(C)c4[nH]c5cc(-c6ccco6)ccc5c4CCN3C2=O)cc1OC` here?
A: inactive

Q: With `COc1cc2c(cc1O)CCN(C(=O)CSc1nncn1C)[C@@H]2C` as the molecule, how does the Potency read?
A: inactive

Q: Which Potency does the source give for `CSCCC(NC(=O)c1ccco1)C(=O)NCC1CCCO1` (stereo not given) here?
A: inactive

Q: For `NC(=O)c1ccccc1`, which Potency is on record?
A: inactive

Q: With `O=C1N=C(O)CN1/N=C/c1ccc(-c2ccc([N+](=O)[O-])cc2)o1` as the molecule, how does the Potency read?
A: inactive

Q: For `CC(C)(C)CC(=O)N1CCN(c2ccc(S(=O)(=O)N3CCOCC3)cc2[N+](=O)[O-])CC1`, which Potency is on record?
A: inactive

Q: For `S=c1[nH]c2ccccc2n2c(=S)[nH]nc12`, which Potency is on record?
A: 11.2 µM (active)

Q: For `COc1ccc(CN(C)C(C)C(=O)N(C)CC(=O)Nc2ccc(C)cc2)cc1F` (stereo not given), which Potency is on record?
A: inactive

Q: With `Cc1ccc(C(=O)NCCc2nnc3ccc(SCC(=O)N4CCCCC4)nn23)cc1` as the molecule, how does the Potency read?
A: inactive

Q: With `COc1ccccc1CC(=O)NNC(=O)CN(C)S(=O)(=O)c1ccc(Cl)cc1` as the molecule, how does the Potency read?
A: inactive

Q: For `CCN1CNC(=S)N(Cc2ccccc2)C1`, which Potency is on record?
A: inactive

Q: With `Cc1[nH]c2ccccc2c1C(=O)COc1ccccc1F` as the molecule, how does the Potency read?
A: inactive

Q: With `Cn1nc(C(F)(F)F)cc1-c1ccc(S(N)(=O)=O)s1` as the molecule, how does the Potency read?
A: inactive

Q: With `O=C(O)c1ccccc1-c1c2cc(I)c(=O)c(I)c-2oc2c(I)c(O)c(I)cc12` as the molecule, how does the Potency read?
A: 0.996 µM (active)

Q: Which Potency does the source give for `Cc1onc(-c2c(F)cccc2Cl)c1C(=O)Nc1sc2c(c1C(N)=O)CCC2` here?
A: inactive

Q: Which Potency does the source give for `CC(=O)NC(CC(=O)O)C(=O)O` (stereo not given) here?
A: inactive

Q: With `COc1ccc(Cl)cc1NC(=O)CN(C)C(=O)c1cn2ccccc2n1` as the molecule, how does the Potency read?
A: inactive

Q: With `N#Cc1ccccc1Sc1ccccc1C(=O)OCC(=O)NC12CC3CC(CC(C3)C1)C2` as the molecule, how does the Potency read?
A: inactive

Q: Which Potency does the source give for `CCN(CC(=O)Nc1c(F)cccc1F)C(=O)C1CCN(S(=O)(=O)c2ccccc2C(=O)OC)CC1` here?
A: inactive

Q: With `CN(C)CCCN1c2ccccc2Sc2ccc(Cl)cc21` as the molecule, how does the Potency read?
A: inactive

Q: With `O=S(=O)(Nc1cc(Cl)ccc1-n1cncn1)c1ccc(F)cc1` as the molecule, how does the Potency read?
A: inactive

Q: For `CCN(CC)c1ccc(S(=O)(=O)N2CCOCC2)cc1NC(=O)COC(=O)/C=C/c1ccccc1`, which Potency is on record?
A: inactive

Q: With `COc1ccc(Cl)cc1NC(=O)CN1C(=O)NC(C)(Cc2ccc(OC)c(OC)c2)C1=O` (stereo not given) as the molecule, how does the Potency read?
A: inactive

Q: For `O=C1/C(=C/c2cccnc2)SC(=S)N1Cc1ccco1`, which Potency is on record?
A: inactive

Q: Which Potency does the source give for `CC(C)N1C(=O)C(=O)N(CC(=O)N2CCc3ccccc32)C1=O` here?
A: inactive

Q: With `COc1ccc(C(=O)/C=C(\C)Nc2ccc(NC(C)=O)cc2)cc1` as the molecule, how does the Potency read?
A: inactive

Q: With `CC(C)NS(=O)(=O)c1ccc(NC(=O)C(C)OC(=O)C2CCC2)cc1` (stereo not given) as the molecule, how does the Potency read?
A: inactive

Q: For `COc1ccc(-n2c(=O)c(CCC(=O)NCCc3ccccc3F)nc3ccccc32)cc1`, which Potency is on record?
A: inactive

Q: For `O=C(O)c1ccc(OS(=O)(=O)c2cccc(C(F)(F)F)c2)cc1`, which Potency is on record?
A: inactive

Q: With `COc1cccc(CNC(=O)c2ccc(Cl)c(S(=O)(=O)N3CCOCC3)c2)c1` as the molecule, how does the Potency read?
A: inactive

Q: Which Potency does the source give for `CCN(C(=O)CSc1nnc(C2CC2)n1-c1ccccc1)C1CCS(=O)(=O)C1` (stereo not given) here?
A: inactive

Q: With `CC(=O)Nc1ccc(C(=O)OCC(=O)N(c2ccccc2)C2CCS(=O)(=O)C2)cc1` (stereo not given) as the molecule, how does the Potency read?
A: inactive

Q: Which Potency does the source give for `CCOc1ccc(-c2nnc(-c3snc(-c4ccc(F)cc4)c3N=CN(C)C)o2)cc1` here?
A: inactive

Q: For `S=c1[nH]nc(-c2cccnc2)n1C1CCCCC1`, which Potency is on record?
A: inactive

Q: Which Potency does the source give for `CC1CCCN(S(=O)(=O)c2ccc(NC(=O)C3CCN(C(=O)C(C)(C)C)CC3)cc2)C1` (stereo not given) here?
A: inactive

Q: Which Potency does the source give for `CN(C)c1ccc(NC(=O)COC(=O)CNC(=O)c2cccs2)cc1` here?
A: inactive

Q: With `CCOC(=O)c1c(NC(=O)c2ccc(N3C(=O)C4C5C=CC(C5)C4C3=O)cc2)sc2c1CCCC2` (stereo not given) as the molecule, how does the Potency read?
A: inactive
